# Measurements: PubChem BioAssay (NCATS)
# “And” between values parts separate entries of the source, which are not always exact repeats. Equal values may be shown once. Unmarked numbers belong to inactive results. Results filed as inconclusive are left out. Where a call stands in place of a potency, no number is given. The source made the active and inactive calls. Unless noted, the call rests on the fitted dose curve; in most records, active means well fitted curve in the direction sought with a large enough effect; inconclusive means small, poorly fitted or top-dose-only effect, or another doubt; inactive means no such curve, though single readings can be large; an effect the other way counts as inactive or inconclusive.
# Tests used:
# [1] = Cell Viability - MRC5 (AID 434; calls by dose curve;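 further: potency means the concentration at half of the fitted maximal effect; cells exposed to compound for 40 hours at 37 °C; potency reflects cytotoxicity seen as loss of intracellular ATP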); settings: MRC5 lung fibroblast viability, qHTS
# In short: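 Decrease in intracellular ATP, quantified by luciferase light output, reflects compound toxicity toward MRC5 cells exposed for 40 hr in complete culture medium. Concentration-response curves, scaled between DMSO and 100 uM tamoxifen, gave AC50 values.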
# [2] = Cell Viability - Mesenchymal (AID 546); settings: mesenchymal cells viability, qHTS; series mostly up to 91.7 µM;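 further: cells exposed to compound for 40 hours before reading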
# In short: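 In this qHTS cytotoxicity format, glomerulus-derived human mesenchymal kidney cells received compound for 40 hr, then luciferase-based ATP quantitation. Concentration-response data were fitted with the Hill equation.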
# [3] = Cellular Toxicity (caspase-3) SHSY5Y (AID 657); settings: SH-SY5Y caspase-3 activation, DMSO zero, 10 µM staurosporine = 100%; series mostly up to 91.7 µM
# In short: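 Readout: caspase-cleaved peptide-aminoluciferin substrate driving luciferase light in SH-SY5Y neuroblastoma cells after 16 h treatment. Response normalized to DMSO and 10 uM staurosporine controls.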
# [4] = Cellular Toxicity (caspase-3) MRC-5 (AID 659); settings: MRC-5 cells, luminescence, normalized: DMSO 0%, 10 µM staurosporine 100%; series mostly up to 91.7 µM
# In short: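 Apoptosis readout in MRC-5 cells: luciferase light generated after caspase 3/7 cleaves a peptide-aminoluciferin substrate, measured post 16 hr compound incubation at 37 °C.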
# [5] = Cellular Toxicity (caspase-3) Mesangial (AID 660); settings: mesangial cells, normalized: DMSO 0%, 100 µM tamoxifen 100%; series mostly up to 91.7 µM;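 further: combined caspase 3 and 7 activity read by Caspase-Glo luminescence; cells exposed to compound for 16 h before the caspase read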
# In short: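 Caspase 3/7 activation measured by Caspase-Glo 3/7 luminescence (20 min, room temperature) following 16 h exposure of mesangial cells (1000/well); AC50 from Hill-equation fit, normalized to DMSO and 100 uM tamoxifen.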
# [6] = Cellular Toxicity (caspase-3) SK-N-SH (AID 661); settings: SK-N-SH caspase-3 activation, qHTS; series mostly up to 91.7 µM
# In short: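 Caspase 3/7 activation was read by luminogenic substrate cleavage after 16 hour treatment of SK-N-SH cells. Signal was scaled between DMSO and 10 uM staurosporine, and concentration-response data were fitted with the Hill equation for AC50.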
# [7] = Cellular Toxicity (caspase-3) Hek293 (AID 664); settings: HEK293 caspase-3 activation, DMSO = 0%, 100 µM tamoxifen = 100%; at 92.2 µM (top of the series);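 further: cells exposed to compound for 16 h at 37 °C before readout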
# In short: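 Concentration-response qHTS: caspase 3/7 activation measured by luminescent aminoluciferin substrate cleavage after 16 h compound exposure of Hek 293 cells. AC50 from Hill equation, with DMSO as basal and 100 uM tamoxifen as 100%.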
# [8] = Cellular Toxicity (caspase-3) N2a (AID 665); settings: N2a cells, luminescence, normalized: DMSO 0%, 10 µM staurosporine 100%; series mostly up to 92.2 µM;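 further: compound exposure lasted 16 h at 37 °C before readout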
# In short: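 Caspase-3/7 activation measured as luminescence from Caspase-Glo reagent (1 h, room temperature) after 16 h compound exposure of mouse N2a cells. AC50 values from Hill-equation concentration-response, scaled between DMSO and 10 uM staurosporine.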
# [9] = Cell Viability - LYMP1-002 - Assay at 16 hr (AID 948); settings: LYMP1-002 lymphoblastoid cell viability; series mostly up to 92.2 µM
# In short: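 In this qHTS, lymphoblastoid LYMP1-002 cells (human) receive compounds for 16 hr at 37 C. Viability is taken from CellTiter-Glo ATP luminescence, and AC50 derives from standard Hill fits.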
# [10] = MultiTox-Fluor Cytotoxicity Assay - LYMP1-003 - Dead Cells (AID 961); settings: LYMP1-003 lymphoblastoid cells, dead-cell protease fluorescence; series mostly up to 92.2 µM; further: nearly all actives have a fitted effect of over 70% in size
# In short: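 Human lymphoblastoid LYMP1-003 cells (2500/well) were treated with compounds for 16 hr at 37 C in complete medium. Dead-cell protease release was read by bis-AAF-R110 fluorescence (Ex/Em 485/520). AC50 came from Hill fits, normalized to DMSO and 15 uM tetraoctylammonium bromide.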
# [11] = MultiTox-Fluor Cytotoxicity Assay - LYMP1-003 - Live Cells (AID 962); settings: LYMP1-003 lymphoblastoid cells, MultiTox-Fluor live-cell protease fluorescence; series mostly up to 92.2 µM;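 further: cytotoxic hits lower the live-cell protease signal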
# In short: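 Live-cell protease activity (GF-AFC substrate, 405/510 nm, 60 min at room temperature) after 16 h, 37 C compound exposure of human lymphoblastoid LYMP1-003 cells; concentration-response fitted to the Hill equation for AC50.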
# [12] = Cell Viability - LYMP1-003 - Assay at 24 hr (AID 963); settings: LYMP1-003 lymphoblastoid cell viability; series mostly up to 92.2 µM
# In short: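 Concentration-response qHTS: ATP loss measured by CellTiter-Glo luminescence after 24 h compound exposure at 37 C. Cells were LYMP1-003 human lymphoblastoid, 2500 per well. AC50 derived via standard Hill equation modeling.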
# [13] = Cell Viability - LYMP2-004 (AID 966); settings: LYMP2-004 lymphoblastoid cell viability, qHTS; series mostly up to 92.2 µM; further: nearly all actives have a fitted effect of over 65% in size; further: potency means the concentration at half of the fitted maximal effect
# In short: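 AC50 values come from Hill modelling of concentration-dependent loss of intracellular ATP, measured by CellTiter-Glo luminescence. Human LYMP2-004 lymphoblastoid cells (2500/well) were exposed to compound for 24 h at 37 C.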
# [14] = Cell Viability - LYMP2-025 (AID 976); settings: LYMP2-025 lymphoblastoid cell viability; series mostly up to 92.2 µM; further: potency means the concentration at half of the fitted maximal effect
# In short: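 Cytotoxicity read as loss of intracellular ATP (luciferase luminescence) after 24 h compound treatment at 37 C. Uses LYMP2-025 lymphoblastoid cells in 1536-well format; Hill-equation modelling gives AC50; tetraoctylammonium bromide as positive control.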
# [15] = Cell Viability - LYMP2-007 (AID 979); settings: LYMP2-007 lymphoblastoid cell viability; series mostly up to 92.2 µM;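 further: cells exposed to compound for 24 h before reading; nearly all actives have a fitted effect of over 60% in size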; further: potency means the concentration at half of the fitted maximal effect
# In short: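 AC50 values come from Hill-equation fits of luminescent intracellular ATP (CellTiter-Glo, 30 min, room temperature) following 24 h compound exposure at 37 C. Cells: LYMP2-007 lymphoblastoid line, 2500 per well, in complete culture medium.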
# [16] = Cell Viability - LYMP2-014 (AID 983); settings: LYMP2-014 lymphoblastoid cells, viability qHTS; series mostly up to 92.2 µM; further: nearly all actives have a fitted effect of over 50% in size; further: potency means the concentration at half of the fitted maximal effect
# In short: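 Intracellular ATP loss, read by luciferase luminescence, measures acute cytotoxicity after 24 h compound exposure of lymphoblastoid LYMP2-014 cells (2500/well, 37 C). Concentration-response data fitted to the Hill equation for AC50.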
# [17] = Cell Viability - LYMP2-024 (AID 988); settings: LYMP2-024 lymphoblastoid cell viability; series mostly up to 92.2 µM; further: nearly all actives have a fitted effect of over 60% in size; further: potency means the concentration at half of the fitted maximal effect
# In short: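 Cytotoxicity was taken as a decrease in ATP (CellTiter-Glo luminescence) after 24 hr compound exposure at 37 C of LYMP2-024 lymphoblastoid cells, 2500 cells/well. Concentration-response data were fitted to the Hill equation to give AC50.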
# [18] = molecular target: Peroxisome proliferator-activated receptor alpha (Homo sapiens) (UniProt Q07869); test: qHTS assay for small molecule agonists of the peroxisome proliferator-activated receptor alpha (PPARalpha) signaling pathway (AID 651778); settings: PathHunter PPARalpha complementation, chemiluminescence, 6 h; hits give high values
# In short: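 Cells plated at 2,000/well and held overnight at 37 C, 5% CO2, then compound added by pin tool for 6 hr; after PathHunter detection reagent and 60 min at room temperature, chemiluminescence from enzyme complementation was read.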
# [19] = qHTS assay for small molecule agonists of the antioxidant response element (ARE) signaling pathway measured by Nrf2-dependant transcriptional activity - cell viability counter screen (AID 720653; active means well fitted curve in the direction sought with a large enough effect in the repeat runs; an effect the other way counts as inactive or inconclusive); settings: ARE-bla HepG2 viability, CellTiter-Glo ATP luminescence, 16 h; hits give low values
# In short: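 ARE-bla HepG2 cells (2,000/well) rested 5 hrs at 37C/5% CO2, then exposed to compounds in DMSO for 16 hrs. Viability was read in the same wells as intracellular ATP by luminescence, 30 min at room temperature after reagent addition.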
# [20] = qHTS assay for cell viability of the p53RE-bla HCT-116 cell line (AID 743292); settings: p53RE-bla HCT-116 viability, ATP luminescence, 16 h; series mostly up to 95 µM; further: nearly all actives have a fitted effect of over 55% in size
# In short: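 Viability of compound-treated p53RE-bla HCT-116 cells is taken from ATP-dependent luciferase luminescence. Treatment lasts 16 h at 37 C after a 5 h settling period; detection follows 30 min at room temperature.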
# Peroxisome proliferator-activated receptor alpha (Homo sapiens), sequence (Q07869 whole entry, looked up): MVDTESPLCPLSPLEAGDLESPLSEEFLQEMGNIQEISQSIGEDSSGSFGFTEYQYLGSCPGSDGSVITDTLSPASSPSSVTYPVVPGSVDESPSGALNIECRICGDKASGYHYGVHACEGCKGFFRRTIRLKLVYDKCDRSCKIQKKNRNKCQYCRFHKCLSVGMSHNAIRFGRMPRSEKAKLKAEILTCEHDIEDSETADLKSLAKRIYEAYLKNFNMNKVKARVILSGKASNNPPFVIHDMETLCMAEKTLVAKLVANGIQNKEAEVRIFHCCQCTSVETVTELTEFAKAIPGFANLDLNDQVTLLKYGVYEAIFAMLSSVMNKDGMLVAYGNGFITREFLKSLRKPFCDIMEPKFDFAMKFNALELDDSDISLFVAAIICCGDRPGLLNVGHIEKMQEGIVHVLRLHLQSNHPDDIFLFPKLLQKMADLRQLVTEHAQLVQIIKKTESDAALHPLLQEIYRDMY
Structure (SMILES),Potency [1] [µM],Potency [2],outcome [3],outcome [4],outcome [5],Potency [6],caspase-3 activation [7] [%],outcome [8],outcome [9],Potency [10],outcome [11],outcome [12],Potency [13],Potency [14],Potency [15],Potency [16],Potency [17],max response [18],max response [19],Potency [20]
BrCCc1ccccc1,> 92,inactive,inactive,inactive,inactive,inactive,0.126,inactive,inactive,inactive,inactive,inactive,inactive,inactive,inactive,inactive,inactive,-3.08%,-7.12%,inactive
Cc1ccc([N+](=O)[O-])cc1,> 92,inactive,inactive,inactive,inactive,inactive,-0.449,inactive,inactive,inactive,inactive,inactive,inactive,inactive,inactive,inactive,inactive,-0.114%,-6.34%,inactive
CCOC(=O)CBr,> 92,inactive,inactive,inactive,inactive,inactive,1.06,inactive,inactive,inactive,inactive,inactive,inactive,inactive,inactive,inactive,inactive,-2.92%,1.03%,inactive
CCOC(=O)C1OC1(C)c1ccccc1 (centres undefined),> 92,inactive,inactive,inactive,inactive,inactive,1.59,inactive,inactive,inactive,inactive,inactive,inactive,inactive,inactive,inactive,inactive,4.47%,-18.9%,inactive
C/C=C/C=O,> 92,inactive,inactive,inactive,inactive,inactive,-1.23,inactive,inactive,inactive,inactive,inactive,inactive,inactive,inactive,inactive,inactive,10%,-9.77%,inactive
N#C/C=C/C#N,> 92,,inactive,inactive,inactive,inactive,-2.32,inactive,inactive,inactive,inactive,inactive,15.8 µM (active),50.1 µM (active),39.8 µM (active),39.8 µM (active),31.6 µM (active),-6.4%,-28.1%,inactive
Brc1cccc(-c2ccccc2)c1,> 92,inactive,inactive,inactive,inactive,inactive,-1.08,inactive,inactive,inactive,inactive,inactive,inactive,inactive,inactive,inactive,inactive,-1.43%,-6.68%,inactive
Cc1ccc(OP(=O)(Oc2ccc(C)cc2)Oc2ccc(C)cc2)cc1,> 92,inactive,inactive,inactive,inactive,inactive,2.34,inactive,inactive,inactive,inactive,inactive,inactive,inactive,inactive,inactive,inactive,-4.04% and -0.382%,-0.985% and -5.89%,inactive
CCCCNC(=O)n1c(NC(=O)OC)nc2ccccc21,> 92,inactive,inactive,inactive,inactive,inactive,-2.55,inactive,inactive,inactive,inactive,inactive,inactive,inactive,inactive,inactive,inactive,0.197% and 0.6%,2.42% and 7.38%,inactive
Cc1cccc(N)c1C,> 92,inactive,inactive,inactive,inactive,inactive,1.27,inactive,inactive,inactive,inactive,inactive,inactive,inactive,inactive,inactive,inactive,-1.4%,1.88%,inactive
ClC(Cl)(Cl)C(Cl)(Cl)Cl,> 92,inactive,inactive,inactive,inactive,inactive,-1.3,inactive,inactive,inactive,inactive,inactive,inactive,inactive,inactive,inactive,inactive,-2.99%,-0.289%,inactive
N#CC(Br)Br,> 92,inactive,inactive,inactive,inactive,inactive,5.88,inactive,inactive,inactive,inactive,inactive,inactive,inactive,39.8 µM (active),,,-1.13%,-8.42%,inactive
Cl/C=C/Cl,> 92,inactive,inactive,inactive,inactive,inactive,-0.612,inactive,inactive,inactive,inactive,inactive,inactive,inactive,inactive,inactive,inactive,-4.81%,1.77%,inactive
Clc1cccc(Cl)c1Cl,> 92,inactive,inactive,inactive,inactive,inactive,-0.313,inactive,inactive,inactive,inactive,inactive,inactive,inactive,inactive,inactive,inactive,-3.74% and -0.322%,-3.73% and 1.34%,inactive
Cc1cc(-c2cc(C)c(N)c(C)c2)cc(C)c1N,> 92,inactive,inactive,inactive,inactive,inactive,-0.121,inactive,inactive,inactive,inactive,inactive,inactive,inactive,inactive,inactive,inactive,-3.9%,-5.77%,inactive
O=[N+]([O-])c1ccccc1CCl,> 92,inactive,inactive,inactive,inactive,inactive,0.434,inactive,inactive,inactive,inactive,inactive,inactive,inactive,,inactive,inactive,-1.86%,-9.56%,inactive
c1ccc2c(c1)CCNC2,> 92,inactive,inactive,inactive,inactive,inactive,-0.664,inactive,inactive,inactive,inactive,inactive,inactive,inactive,inactive,inactive,inactive,5.32%,5.02%,inactive
Oc1cc(Cl)c(Cl)c(Cl)c1Cl,,inactive,inactive,inactive,inactive,inactive,8.07,inactive,inactive,inactive,inactive,inactive,inactive,inactive,inactive,inactive,inactive,0.278%,,inactive
Nc1c(Cl)cc([N+](=O)[O-])cc1Cl,> 92,inactive,inactive,inactive,inactive,inactive,6.24,inactive,inactive,inactive,inactive,inactive,inactive,inactive,inactive,inactive,inactive,-4.31% and -1.23%,8.8% and -9.21%,inactive
Cc1ccc(N)cc1Cl,> 92,inactive,inactive,inactive,inactive,inactive,0.465,inactive,inactive,inactive,inactive,inactive,inactive,inactive,inactive,inactive,inactive,3.75%,7.4%,inactive
CN=C=O,> 92,inactive,inactive,inactive,inactive,inactive,1.04,inactive,inactive,inactive,inactive,inactive,inactive,inactive,inactive,inactive,inactive,1.15%,-4.34%,inactive
NC1CCC(CC2CCC(N)CC2)CC1 (centres undefined),> 92,inactive,inactive,inactive,inactive,inactive,-0.935,inactive,inactive,inactive,inactive,inactive,inactive,inactive,inactive,inactive,inactive,-7.49% and -0.343%,-9.14% and 3.44%,inactive
Cl/C=C/CCl,> 92,inactive,inactive,inactive,inactive,inactive,-1.73,inactive,inactive,inactive,inactive,inactive,inactive,inactive,inactive,inactive,inactive,-3.36%,-1.22%,inactive
